# Source: publication PMC8384837, “Expanding the binding specificity for RNA recognition by a PUF domain”
# Positions count from the first letter of the chain named.
# What was measured:
# Experiment in all cases: yeast three-hybrid, YBZ-1, SC-Leu-His + 0.5 mM 3-AT, 4 days
# Conditions in all cases: tags: N-Gal4 AD-HA kept; label: inside an RPR1-promoter hybrid RNA with tandem MS2 sites; ssRNA
# PUM1 PUF domain R7-GIR = PUM1 PUF domain R7-GIR (Homo sapiens, UniProt Q14671 828-1176, S1079G;N1080I;E1083R)
# Procedure, shortened: (§1)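 Pumilio-1 PUF domain libraries, randomized at the three base-contacting residues of each repeat, were co-expressed with matching RNA elements from a centromeric plasmid in strain YBZ-1, which carries a LexA–MS2 coat fusion and a HIS3 reporter. Transformants grew for four days on SC-Leu (input) or on SC-Leu-His + 0.5 mM 3-AT (selection), and the repeat regions were PCR-amplified and Illumina-sequenced. The interaction score is the log change in variant frequency from input to selection. That logarithm is base 2, with a pseudocount of 1 where a variant was absent.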
# PUM1 PUF domain R4-PHA = PUM1 PUF domain R4-PHA (Homo sapiens, UniProt Q14671 828-1176, N971P;Q975A)
# Procedure, shortened: as §1
# PUM1 PUF domain R5-FRG = PUM1 PUF domain R5-FRG (Homo sapiens, UniProt Q14671 828-1176, C1007F;Q1011G)
# Procedure, shortened: as §1
# PUM1 PUF domain R3-GYH = PUM1 PUF domain R3-GYH (Homo sapiens, UniProt Q14671 828-1176, C935G;R936Y;Q939H)
# Procedure, shortened: as §1
# PUM1 PUF domain R8-RHY = PUM1 PUF domain R8-RHY (Homo sapiens, UniProt Q14671 828-1176, N1122R;Y1123H;Q1126Y)
# Procedure, shortened: as §1
# PUM1 PUF domain R4-DHG = PUM1 PUF domain R4-DHG (Homo sapiens, UniProt Q14671 828-1176, N971D;Q975G)
# Procedure, shortened: as §1
# PUM1 PUF domain R6-VWL = target: T1, PUM1 PUF domain R6-VWL (Homo sapiens, UniProt Q14671 828-1176, N1043V;Y1044W;Q1047L)
# T1 sequence: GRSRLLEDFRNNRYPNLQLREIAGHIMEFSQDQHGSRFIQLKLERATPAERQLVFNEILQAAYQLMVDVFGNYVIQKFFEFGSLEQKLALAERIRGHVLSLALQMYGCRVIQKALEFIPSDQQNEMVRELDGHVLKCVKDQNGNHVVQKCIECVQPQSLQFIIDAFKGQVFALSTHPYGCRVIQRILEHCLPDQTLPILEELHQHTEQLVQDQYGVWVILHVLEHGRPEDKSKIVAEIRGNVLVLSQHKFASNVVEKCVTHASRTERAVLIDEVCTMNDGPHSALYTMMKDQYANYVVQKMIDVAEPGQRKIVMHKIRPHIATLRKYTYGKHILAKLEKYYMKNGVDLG
# Procedure, shortened: as §1
# PUM1 PUF domain R6-LWL = target: T2, PUM1 PUF domain R6-LWL (Homo sapiens, UniProt Q14671 828-1176, N1043L;Y1044W;Q1047L)
# T2 sequence: T1 sequence with V216L
# Procedure, shortened: as §1
# PUM1 PUF domain R5-PRI = PUM1 PUF domain R5-PRI (Homo sapiens, UniProt Q14671 828-1176, C1007P;Q1011I)
# Procedure, shortened: as §1
# PUM1 PUF domain R4-AMC = PUM1 PUF domain R4-AMC (Homo sapiens, UniProt Q14671 828-1176, N971A;H972M;Q975C)
# Procedure, shortened: as §1
sequence,measurement,setting,value
GGCUAGAACUAGUGGAUCCCCCGGCGCCCGGCGGCUCGAGCCCGGGUAAGUUUAAAUAGUCUGCAUGCCGCCGGGCGCCAUGCCUGCAGGUCGACUCUAGAAAACAUG,binding signal,PUM1 PUF domain R7-GIR,3.02 log2 enrichment (interaction score)
GGCUAGAACUAGUGGAUCCCCCGGCGCCCGGCGGCUCGAGCCCGGGUAAGUGUAUAUAGUCUGCAUGCCGCCGGGCGCCAUGCCUGCAGGUCGACUCUAGAAAACAUG,binding signal,PUM1 PUF domain R4-PHA,6.34 log2 enrichment (interaction score)
GGCUAGAACUAGUGGAUCCCCCGGCGCCCGGCGGCUCGAGCCCGGGUAAGUGUCAAUAGUCUGCAUGCCGCCGGGCGCCAUGCCUGCAGGUCGACUCUAGAAAACAUG,binding signal,PUM1 PUF domain R5-FRG,2.42 log2 enrichment (interaction score)
GGCUAGAACUAGUGGAUCCCCCGGCGCCCGGCGGCUCGAGCCCGGGUAAGUGUAAUUAGUCUGCAUGCCGCCGGGCGCCAUGCCUGCAGGUCGACUCUAGAAAACAUG,binding signal,PUM1 PUF domain R3-GYH,2.58 log2 enrichment (interaction score)
GGCUAGAACUAGUGGAUCCCCCGGCGCCCGGCGGCUCGAGCCCGGGUAAGCGUAAAUAGUCUGCAUGCCGCCGGGCGCCAUGCCUGCAGGUCGACUCUAGAAAACAUG,binding signal,PUM1 PUF domain R8-RHY,4.97 log2 enrichment (interaction score)
GGCUAGAACUAGUGGAUCCCCCGGCGCCCGGCGGCUCGAGCCCGGGUAAGUGUAAAUAGUCUGCAUGCCGCCGGGCGCCAUGCCUGCAGGUCGACUCUAGAAAACAUG,binding signal,PUM1 PUF domain R4-DHG,3.07 log2 enrichment (interaction score)
same,binding signal,PUM1 PUF domain R6-VWL,4.01 log2 enrichment (interaction score)
same,binding signal,PUM1 PUF domain R6-LWL,3.89 log2 enrichment (interaction score)
same,binding signal,PUM1 PUF domain R4-PHA,6.46 log2 enrichment (interaction score)
same,binding signal,PUM1 PUF domain R5-PRI,4.45 log2 enrichment (interaction score)
same,binding signal,PUM1 PUF domain R4-AMC,3.21 log2 enrichment (interaction score)
GGCUAGAACUAGUGGAUCCCCCGGCGCCCGGCGGCUCGAGCCCGGGUAAGUGUACAUAGUCUGCAUGCCGCCGGGCGCCAUGCCUGCAGGUCGACUCUAGAAAACAUG,binding signal,PUM1 PUF domain R4-PHA,5.37 log2 enrichment (interaction score)
same,binding signal,PUM1 PUF domain R4-AMC,2.52 log2 enrichment (interaction score)
GGCUAGAACUAGUGGAUCCCCCGGCGCCCGGCGGCUCGAGCCCGGGUAAGUGUUAAUAGUCUGCAUGCCGCCGGGCGCCAUGCCUGCAGGUCGACUCUAGAAAACAUG,binding signal,PUM1 PUF domain R5-FRG,2.88 log2 enrichment (interaction score)
